# Test results from PubChem BioAssay (NCI).
# About 83,000 compounds went through this panel and 20% of them were active in at least one assay; those are over-represented in the sample as a whole.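 Growth was measured after 48 h exposure to one concentration of compound in 96-well plates. Values under 10 count as active.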 A number with no mark means an inactive call. Active and inactive are the calls of the source.
# Tests used:
# Assay in all cases: NCI-60 one-dose screen, 48 h (100 = growth as untreated, 0 = no growth, -100 = all killed)
# Conditions in all cases: 10 µM unless noted
# [1] = test system: SK-MEL-2 melanoma
# [2] = test system: EKVX NSCLC
# [3] = test system: SN12C renal
# [4] = test system: UO-31 renal
# [5] = test system: TK-10 renal
# [6] = test system: ACHN renal
# [7] = test system: CAKI-1 renal
# [8] = test system: A498 renal
# [9] = test system: CCRF-CEM leukemia
# [10] = test system: MOLT-4 leukemia
# [11] = test system: SR leukemia
# [12] = test system: RPMI-8226 leukemia
# [13] = test system: OVCAR-8 ovarian
# [14] = test system: OVCAR-5 ovarian
# [15] = test system: OVCAR-4 ovarian
# [16] = test system: SK-OV-3 ovarian
# [17] = test system: IGROV1 ovarian
# [18] = test system: HS 578T breast
# [19] = test system: NCI/ADR-RES ovarian
Structure (SMILES),growth [1],growth [2],growth [3],growth [4],growth [5],growth [6],growth [7],growth [8],growth [9],growth [10],growth [11],growth [12],growth [13],growth [14],growth [15],growth [16],growth [17],growth [18],growth [19]
CN1CCN(Cc2ccc(NC(=O)c3cncc(C#Cc4cnc5ccc(N6CCOCC6)nn45)c3)cc2C(F)(F)F)CC1,-88.3% (active),-47.5% (active),-22.1% (active),-81.2% (active),-64.3% (active),-97.8% (active),-50.3% (active),-94.3% (active),-2.39% (active),0.376% (active),-28.4% (active),-23.9% (active),-37.6% (active),-20.4% (active),-19.7% (active),-31.9% (active),-32.8% (active),-27.8% (active),-15.8% (active)
CC1(C)CC[C@]2(C(=O)NCCCCCCN(CCCN)CCCN)CC[C@]3(C)C(=CC[C@@H]4[C@@]5(C)CC[C@H](O)C(C)(C)[C@@H]5CC[C@]43C)[C@@H]2C1,113%,91.8%,96.4%,85.7%,106%,105%,75.2%,117%,105%,102%,87.2%,100%,99%,96.8%,109%,114%,101%,110%,98.8%
Cc1ccc(CSC2=C(Cl)CN(c3ccc(Cl)cc3)C2=O)cc1,104%,104%,104%,78.6%,115%,107%,94.5%,113%,106%,110%,74.1%,92.8%,105%,106%,107%,117%,115%,107%,103%
O=C(CSc1nnc(-c2cccs2)n1-c1ccccc1)Nc1ccccc1F,95.8%,94.6%,99.1%,77.4%,110%,92.5%,55.6%,79.9%,76.9%,72%,25.3%,88.7%,95.1%,100%,95.1%,96.4%,84.9%,91.6%,49.2%
CC1=C(C)C(=O)C(Nc2ccc3c(c2)OCO3)=C(Br)C1=O,114%,76.3%,102%,88.1%,150%,100%,95.6%,95.2%,11.6%,-10.2% (active),56.9%,71%,98.3%,116%,60.3%,87.6%,90.9%,99.7%,97.4%
Cn1cc(-c2nn3cc(-c4ccncc4)nc3s2)c2cc(Br)ccc21,75.2%,45.7%,67.7%,39.3%,113%,68.9%,56.5%,81.4%,29.7%,12.9%,8.33% (active),15.2%,28.8%,73.8%,75.7%,87.6%,33.4%,54.3%,42.8%
CC1=C(C)C(=O)C(Nc2cccc(C(F)(F)F)c2)=C(Br)C1=O,104%,72.9%,97.1%,79.1%,157%,72.3%,94.3%,86.4%,-0.578% (active),-6.02% (active),26.1%,-10.8% (active),97%,128%,81.4%,86%,74.8%,99.4%,103%
COC(=O)CNC(=O)c1cccc(-c2cc(=O)c3c(OC)c(OC)c(OC)cc3o2)c1,105%,102%,104%,86.1%,109%,98.9%,102%,90.8%,91.3%,99.5%,85%,94.8%,98%,98.1%,102%,118%,99.1%,99.7%,99.5%
CN(C)c1cccc2c(S(=O)(=O)Nc3cccc(-c4csc(NC(=O)CCCCCN5CCN(CCO)CC5)n4)c3)cccc12,99.7%,85%,80.1%,86.4%,120%,96.9%,86.1%,101%,72.8%,47.5%,-9.78% (active),47.2%,89%,88.7%,92.4%,107%,86.1%,85.1%,103%
COc1ccc2c(c1)c(-c1nnc(N)nc1-c1c[nH]c3ccc(F)cc13)cn2C,36.3%,55.5%,69.5%,75.6%,90%,64.5%,41.6%,27.5%,22.3%,26.2%,12.5%,28.2%,59.5%,84.2%,86.3%,80.7%,45.7%,49.8%,75.2%
COc1ccc2c(c1)c(/C=N/Nc1ccnc3cc(Cl)ccc13)cn2C,-80.8% (active),-81.2% (active),-81.5% (active),-89.5% (active),-79.9% (active),-97.3% (active),-92% (active),-90% (active),-29.2% (active),-49.6% (active),-22.6% (active),-43% (active),-66.8% (active),-87.3% (active),-76.7% (active),-89.2% (active),-82% (active),-53.1% (active),-71.1% (active)
CCCc1[nH]c(-c2cc(N)ccc2Cl)c2c1C(=O)CCCC2,95.5%,90.3%,92.1%,78.3%,107%,107%,76.3%,108%,96.2%,88.6%,85.8%,89.7%,96.4%,94.7%,95.9%,103%,91.6%,89.9%,95.2%
O=C(CCCCCCN1CC(=O)N2[C@@H](c3ccccc3Br)c3[nH]c4ccccc4c3C[C@H]2C1=O)NO,39.3%,62.5%,66.3%,58.4%,28.7%,70.2%,42.2%,74.7%,17.7%,6.43% (active),14%,12%,34.1%,50.9%,88.1%,75.5%,48.3%,59.6%,83.7%
CSc1ccc(C(=NNS(=O)(=O)c2ccc(C)cc2)c2ccc(Cl)cc2)cc1,95.9%,98.2%,92.7%,81.8%,104%,105%,86.2%,96.5%,97.7%,98.6%,114%,97.8%,99.5%,94.3%,102%,111%,96.8%,101%,98.2%
COc1ccc(/C=N/NC(=O)CSc2nc(-c3cnccn3)cc(-c3cccs3)c2C#N)cc1,89%,78.2%,64%,101%,98.7%,74%,48.3%,79%,86.1%,73.8%,65.3%,48.3%,61.4%,103%,92.6%,75.6%,90.7%,64.6%,65.8%
Clc1ccc2[nH]cc(-c3nn4cc(-c5ccncc5)nc4s3)c2c1,79%,56.5%,33.9%,39.6%,125%,30.3%,54.5%,90.8%,75.2%,81.8%,28.8%,53.2%,10.6%,98.8%,43.2%,15.4%,44.6%,31.2%,2.69% (active)
CCOC(=O)C(=O)Nc1ccc2c(ccn2C(=O)c2cccc(F)c2)c1,99.8%,82.8%,101%,88.2%,97.6%,80.2%,92.7%,84.2%,2.8% (active),107%,96.3%,101%,93.1%,92.4%,101%,103%,103%,94.4%,100%
COc1ccccc1N1CCN(C2=C(Cl)C(=O)c3ncccc3C2=O)CC1,95.5%,98.2%,88.3%,44.5%,148%,45.7%,63.6%,115%,11.5%,38.3%,12.4%,79.4%,90.5%,114%,85.7%,90.5%,86.3%,87.2%,81.7%
COc1ccc([C@@H]2C(=O)N(c3cc(OC)c(OC)c(OC)c3)[C@H]2c2ccc(OC)c(O)c2)cc1,21.3%,48.4%,27.3%,25.4%,113%,28.3%,21%,-28.5% (active),21.5%,16%,20%,13.1%,10.6%,32.4%,58.9%,30.3%,22.5%,14.9%,13.6%
COc1ccc(C2C(C#N)=C(/N=C/c3ccc(Cl)cc3)Oc3c2sc2c(C)cccc32)cc1 (stereo not given),-12.9% (active),42.5%,42.4%,37.1%,76.9%,49.1%,39%,-11.5% (active),18.7%,17%,16.5%,22.6%,23.4%,34.9%,76.5%,42.8%,23.6%,-4.66% (active),11.2%
CCN1CCN(c2ccc(NC(=O)Nc3ccc4c(ccn4-c4ccnc(C(=O)NC)c4)c3)cc2C(F)(F)F)CC1,94.8%,86.3%,90.8%,71%,113%,74.7%,79.3%,81.1%,7.75% (active),10.9%,-2.78% (active),8.67% (active),98.4%,89%,87%,80.6%,79.3%,34.6%,86.5%
CN1CCN(c2ccc(Nc3nc(NCCNS(=O)(=O)c4ccccc4)c4sccc4n3)cc2)CC1,98.6%,95.2%,95%,81.2%,142%,101%,76.4%,101%,105%,95.3%,117%,102%,106%,102%,92.5%,107%,95.9%,88.1%,101%
CCOC(=O)c1c(NC(=O)c2ccc(C(F)(F)F)cc2)sc2c(CN3CCN(C)CC3)c(O)ccc12,44.8%,21.5%,-75.7% (active),-93.6% (active),-71.2% (active),-89.4% (active),-66% (active),-6.72% (active),-24.6% (active),-36.5% (active),-56.9% (active),-42% (active),-56.2% (active),-52.6% (active),-53.8% (active),-4.72% (active),-82.7% (active),-17.8% (active),-63.2% (active)
Cc1cc(=O)[nH]c(O)c1C#N,116%,94.3%,102%,84.3%,107%,99.5%,90.6%,104%,99.6%,100%,99.3%,-72% (active),102%,97.2%,98.3%,106%,103%,116%,106%
CN1CC[C@@H]2[C@@]3(C)CC[C@H](O)C(C)(C)[C@@H]3CC[C@@]2(C)[C@]2(C)CC[C@@]3(CO)CCC(C)(C)C[C@@H]3C12 (stereo not given in full),102%,100%,91.9%,68.2%,117%,99.8%,84.1%,97.1%,76.2%,75.4%,30.2%,74.6%,97.2%,91.7%,96.7%,108%,94.8%,79.2%,96.8%
FC(F)(F)c1cc(Br)cc(-c2cc(-c3ccc4c(c3)OCCO4)[nH]n2)c1,77.4%,52.4%,44.7%,51.3%,121%,28.9%,33.3%,11.6%,14.9%,22.5%,20.8%,22.5%,19.7%,48.8%,75.6%,52.5%,20.8%,41.4%,9.71% (active)
CCN(CC)c1ccc(/C=N/NC(=O)c2ccc(S(N)(=O)=O)cc2)c(O)c1,47.2%,15.9%,28.3%,7.5% (active),37.4%,14.8%,22.1%,24%,9.4% (active),11.2%,10.5%,38.3%,13.1%,50%,32.6%,32.2%,17.6%,54.3%,18%
CN1CCN(Cc2ccc(/C=N/Nc3ccnc4cc(Cl)ccc34)cc2)CC1,113%,82.6%,87.9%,78.8%,162%,90.5%,77.5%,111%,56.9%,63.1%,2.66% (active),46.7%,80.1%,102%,83%,107%,69.2%,89.3%,87%
COc1cc(/C=N\NC(=O)c2ccc3nc(-c4ccc(Br)cc4)[nH]c3c2)cc(OC)c1OC,60.2%,78.2%,63.4%,72.3%,58.9%,60.9%,33.2%,20.8%,25.8%,31.6%,37.9%,10.7%,45.6%,119%,74.1%,68.3%,57.9%,38%,95.9%
CCOC(=O)c1c(N)c(C#N)cn1Cc1ccc(Cl)cc1Cl,94.2%,81.8%,81.2%,59.9%,69.8%,87.4%,62.4%,73.5%,84.6%,65.1%,26.2%,83%,94.4%,85.5%,79.3%,101%,63.3%,73.4%,61.5%
